High-throughput results as filed in PubChem BioAssay.
Hits are enriched below; roughly 13% of the tested compounds scored in any of these assays.
USP10 block = blocks human USP10 ubiquitin-rhodamine cleavage; AID 1645856; inhibition, % at 20 µM; purified USP10, Ub-rhodamine fluorescence, 60 min; Q14694; actives 1.1% (n = 47,000)
Target sequence (Q14694 whole entry, looked up): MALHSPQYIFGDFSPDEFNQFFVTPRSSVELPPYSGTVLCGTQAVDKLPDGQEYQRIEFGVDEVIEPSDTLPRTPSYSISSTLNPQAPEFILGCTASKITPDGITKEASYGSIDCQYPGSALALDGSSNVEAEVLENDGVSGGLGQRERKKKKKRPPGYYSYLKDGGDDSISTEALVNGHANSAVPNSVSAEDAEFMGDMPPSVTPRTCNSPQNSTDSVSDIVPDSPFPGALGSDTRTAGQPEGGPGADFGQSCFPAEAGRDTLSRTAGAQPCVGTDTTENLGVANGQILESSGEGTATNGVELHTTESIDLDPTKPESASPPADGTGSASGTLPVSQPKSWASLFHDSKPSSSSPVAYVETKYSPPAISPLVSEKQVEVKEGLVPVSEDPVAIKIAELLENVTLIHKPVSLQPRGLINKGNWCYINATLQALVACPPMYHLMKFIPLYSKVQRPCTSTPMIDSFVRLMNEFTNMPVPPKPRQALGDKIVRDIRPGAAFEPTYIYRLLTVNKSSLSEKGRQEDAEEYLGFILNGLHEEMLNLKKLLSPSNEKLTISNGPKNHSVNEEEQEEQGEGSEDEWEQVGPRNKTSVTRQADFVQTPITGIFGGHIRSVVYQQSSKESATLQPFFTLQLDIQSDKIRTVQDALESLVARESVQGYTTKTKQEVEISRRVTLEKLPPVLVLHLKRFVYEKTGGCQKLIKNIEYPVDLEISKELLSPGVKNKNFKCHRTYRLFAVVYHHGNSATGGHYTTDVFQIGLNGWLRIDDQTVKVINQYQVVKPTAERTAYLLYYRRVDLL
USP30 inh = human USP30 deubiquitinase inhibition. AID 1645860. inhibition, % at 25 µM. purified USP30, Ub-rhodamine cleavage fluorescence. actives 5.3% (n = 47,000). Q70CQ3
USP8 inh = human USP8 deubiquitinase inhibition; P40818; actives 4.2% (n = 47,000); purified USP8, Ub-rhodamine cleavage fluorescence, 30 min; inhibition, % at 20 µM
USP28 block = blocks human USP28 ubiquitin-rhodamine cleavage; purified USP28, Ub-rhodamine cleavage fluorescence, 30 min; inhibition, % at 25 µM; actives 3% (n = 47,000)
USP17 inh = inhibitors of human USP17 deubiquitinase; AID 1645855; purified USP17, Ub-rhodamine cleavage fluorescence, 3 h; actives 6.5% (n = 47,000); A8MUK1; inhibition, % at 50 µM
An asterisk follows results filed as active; / = no result shown. Cut-off read from the data, not from the text of the source: active = inhibition above about 30%; inactive = the rest.

SMILES | USP10 block | USP30 inh | USP8 inh | USP28 block | USP17 inh
COc1cccc(N(C(=O)CCc2ccccc2OC)c2nc3ccccc3s2)c1 | 8 | 17 | 12 | 12 | 2
O=C(Nc1ccc2n[nH]nc2c1)c1ccc(Cl)c(Cl)c1 | 8 | 53* | 0 | 17 | 51*
O=C(Nc1nccs1)C1c2ccccc2C(=O)N(Cc2ccccc2)C12CCCC2 (stereo not drawn) | 26 | 15 | 69* | 1 | 7
O=C(CSc1nc2cc(S(=O)(=O)Nc3cccc(Cl)c3)ccc2o1)NC1CC1 | 9 | -9 | -76 | -6 | -10
Cc1cc(OCC(=O)Nc2cccc(C#N)c2)nc(N2CCCCC2)n1 | 0 | -30 | -17 | -1 | -14
CC(C)c1ccc(NC(=O)Cn2c(CNC(=O)c3ccccc3)nc3ccccc32)cc1 | -6 | -19 | -28 | -5 | -28
Cc1noc2ncc(-c3nnc(C(C)Oc4ccc(F)cc4)o3)cc12 (stereo not drawn) | -6 | -454 | -27 | -141 | -124
N#C/C(=C\c1cn(CCC(N)=O)c2ccccc12)c1nc2ccccc2[nH]1 | -2 | -130 | -15 | -23 | 40*
O=C(Cn1c(=O)n(-c2ccccc2)c(=O)c2ccc(C(=O)NCc3ccc4c(c3)OCO4)cc21)NCCC1=CCCCC1 | 32* | 56* | 75* | 41* | 33*
CC1CCN(S(=O)(=O)c2c[nH]c(-c3nnc(C(=O)N4CCCC4)o3)c2)CC1 | 9 | 47* | 30 | 19 | 28
CC(=O)Nc1ccc2nc(NC(=O)C34CC5CC(CC(C5)C3)C4)sc2c1 | -1 | 14 | 12 | 7 | 37*
COc1ccc(-c2cc(=O)[nH]c(Nc3nc(C)c4cc(C)ccc4n3)n2)cc1 | 0 | 2 | 21 | 5 | 8
CCCn1nnnc1CN1CCc2cc(OC)c(OC)cc2C1c1ccccc1 (stereo not drawn) | 6 | 33* | 13 | 8 | 10
C[C@]12CN(C(=O)Cc3ccccc3F)C[C@H]1NC(=O)c1ccccc1C2=O | 0 | -11 | 0 | -8 | -4
O=C(Nc1ccc(N2CCC(n3cccc3)CC2)cc1)c1ccccc1 | 15 | 2 | 30* | -3 | 0
CC(C)(C)c1cc(NC(=O)c2cccc(Cl)c2)no1 | 3 | 3 | 8 | 21 | 0
CN(C)C(=O)C1Cn2ccnc2C2(CCN(C(=O)NCCc3ccc(F)cc3)CC2)O1 (stereo not drawn) | 0 | 9 | -136 | 5 | -16
O=C(NC1CCCC1)c1cn(Cc2ccccc2)nc1-c1cccnc1 | 0 | 38* | 4 | 11 | 8
Cc1cc(-c2cnc(NC(C)C)nc2C2CCN(C(=O)c3cnccn3)CC2)on1 | -1 | 13 | 16 | 11 | 22
Oc1ccc2c3c1[C@@H](O)C1OC1[C@]31Oc3cccc4c3[C@](C=C[C@@H]4O)(O2)O1 (stereo partly drawn) | -11 | -54 | 3 | 4 | 46*
COc1ccc(C(=O)N(Cc2ccccc2)C(C)(C)c2ccccc2)c(OC)c1 | 8 | 44* | 11 | 13 | 29
COc1cnc(CSc2ccccc2)cc1OCC(=O)Nc1ccc(F)cc1 | 0 | 43* | 8 | 9 | 29
O=c1c2cnc(N3CCCCC3)nc2ccn1Cc1ccco1 | 0 | -21 | -1 | -5 | -12
COc1ccc(OC)c(NC(=O)CS(=O)(=O)c2cn(CC(=O)N3CCC(C)CC3)c3ccccc23)c1 | -7 | 9 | 32* | 19 | 51*
O=C1CCSc2ccccc2N1Cc1cccc(F)c1 | 4 | -16 | -12 | 17 | -6
SMILES | USP10 block | USP30 inh | USP8 inh | USP28 block | USP17 inh
O=C(CSc1nnc(-c2sccc2-n2cccc2)o1)c1ccc(Cl)cc1 | 2 | 15 | 3 | 6 | 33*
NCc1ccc(C(=O)N2CCC3(CC2)C(=O)Nc2ccccc23)cc1 | -1 | 5 | 85* | 8 | 6
O=c1c2cc(Cl)ccc2ncn1Cc1csc(-c2ccccc2)n1 | 12 | 44* | 28 | 16 | 22
Cc1cc(NC(=O)CSc2nc3c(cnn3-c3ccc(F)cc3)c(=O)[nH]2)no1 | 11 | 21 | -29 | -1 | 2
Cn1cncc1CN1CCC2(CC1)CN(c1cccnc1)c1ccccc12 | 5 | -13 | -44 | 4 | -20
CC(C)Cc1nc2oc3c(N(C)CCO)ncnc3c2c2c1CCC2 | -1 | 91* | 0 | 40* | -2
O=C1CN(Cc2ccccc2)S(=O)(=O)c2ccccc2N1Cc1ccccc1F | 7 | 17 | -8 | -2 | -6
O=S(=O)(NCc1cccnc1Oc1ccccc1)C1CC1 | -1 | -38 | 2 | -3 | /
